# DT40 TDP1 no CPT: qHTS for Inhibitors of human tyrosyl-DNA phosphodiesterase 1 (TDP1): qHTS in cells in absence of CPT; DT40 Tdp1-/- hTDP1 cells, no CPT, ATP luminescence, 48 h; Potency, µM (titrated, usually from 46.2 µM), inactives show top-dose activity change, negative = growth inhibition, hits mostly inhibitors; 420,000 compounds, 15% hits; further: nearly all actives have a fitted effect of over 55% in size
#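 Chicken DT40 Tdp1-/- cells complemented with human TDP1, screened without camptothecin (DMSO vehicle only), 400 cells/well. Compounds pin-transferred, cells incubated at 37 °C for at least 48 hr. Growth read as ATP-dependent luminescence (CellTiter-Glo, 30 min at RT).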
# TDP1 cell CPT: qHTS for Inhibitors of human tyrosyl-DNA phosphodiesterase 1 (TDP1): qHTS in cells in presence of CPT; chicken DT40 Tdp1-/-;hTDP1 cells + 20 nM CPT, ATP luminescence, 48 h; Potency, µM (doses to about 46.2 µM), inactives show at the top dose activity change, negative = growth inhibition, most hits filed as inhibitors; 420,000 compounds, 12% hits; AID 686979, 2013; further: nearly all actives have a fitted effect of over 55% in size
#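 Cell growth measured by CellTiter-Glo luminescence after a minimum 48 h, 37 C compound exposure with 20 nM CPT in Tdp1-knockout DT40 cells stably expressing hTDP1, seeded 400/well; qHTS titration format.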
# TDP1 block: qHTS Assay for Inhibitors of Tyrosyl-DNA Phosphodiesterase (TDP1). AID 485290, 2010. recombinant TDP1, AlphaScreen DNA substrate cleavage. Potency, µM (top dose mostly 130 µM), inactives show at the top dose activity change, negative = inhibition, actives largely listed as inhibitors. 350,000 compounds, 0.28% hits; further: nearly all actives have a fitted effect of over 40% in size
#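 Recombinant E. coli-expressed Tdp1 (1 nM) preincubated with compound 15 min at RT, then 5'-biotin/3'-phosphotyrosine-FITC DNA substrate (15 nM) added for 5 min. AlphaScreen beads (10 ug/ml) added, 10 min RT; tyrosine-FITC cleavage read as signal loss.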
# RORg inh: qHTS for inhibitors of ROR gamma transcriptional activity. Potency, µM (top dose mostly 53.6 µM), without a hit: top-dose activity change, negative = inhibition, actives largely listed as inhibitors. AID 2551, 2010. 310,000 compounds, 5.4% hits. Drosophila S2 Gal4-RORgamma UAS-luciferase reporter, 20 h; further: nearly all actives have a fitted effect of over 60% in size
# Target sequence (P51450 whole entry, looked up, the tested form may be a part): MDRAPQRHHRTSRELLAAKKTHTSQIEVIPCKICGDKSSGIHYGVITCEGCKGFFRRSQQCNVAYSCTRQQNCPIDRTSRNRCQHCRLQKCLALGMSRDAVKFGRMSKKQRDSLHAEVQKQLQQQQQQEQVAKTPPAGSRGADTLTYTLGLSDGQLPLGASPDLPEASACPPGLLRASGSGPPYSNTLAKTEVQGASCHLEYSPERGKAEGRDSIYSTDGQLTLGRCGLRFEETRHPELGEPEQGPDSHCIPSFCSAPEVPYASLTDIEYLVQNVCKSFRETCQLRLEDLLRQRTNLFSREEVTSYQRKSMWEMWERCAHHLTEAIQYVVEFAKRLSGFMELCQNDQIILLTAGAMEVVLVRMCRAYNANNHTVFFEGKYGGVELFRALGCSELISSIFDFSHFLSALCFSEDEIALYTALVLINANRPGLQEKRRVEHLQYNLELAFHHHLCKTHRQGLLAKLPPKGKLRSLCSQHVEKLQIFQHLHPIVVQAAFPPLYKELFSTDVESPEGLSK
#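 Read-out: Photinus luciferase luminescence; inhibitors lower reporter signal. Insect Schneider cells with Gal4-ROR gamma fusion under metallothionein promoter, UAS reporter; 700 uM final copper sulfate induction, 20 hr, ambient temperature.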
# VP16 counter: VP16 counterscreen qHTS for inhibitors of ROR gamma transcriptional activity; Drosophila S2 Gal4-VP16 UAS-luciferase, luminescence, 20 h; Potency, µM (highest dose often 53.6 µM), without a hit: top-dose activity, negative = inhibition, hits mostly inhibitors; 310,000 compounds, 3.5% hits; AID 2546, 2010;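 further: Gal4-VP16 expression switched on by copper sulfate through the metallothionein promoter; nearly all actives have a fitted effect of over 50% in size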
# The depositor's hits bear a star; ? = inconclusive; · = no result shown; [ ] = dose if it differs, or a comment. Only some compounds are listed: those with a hit (about 19% of all), similar ones and a draw of the others. The call rests on the fitted dose curve; in most records, active means well fitted curve in the direction sought with a large enough effect; inconclusive means small, poorly fitted or top-dose-only effect, or another doubt; inactive means no such curve, though single readings can be large; an effect the other way counts as inactive or inconclusive. On the % scale 0 is the no-effect control and ±100 the full control effect; potency means the concentration at half of the fitted maximal effect.
SMILES,DT40 TDP1 no CPT,TDP1 cell CPT,TDP1 block,RORg inh,VP16 counter
CCCCNC(=O)CN1CCN(Cc2ccc3cc(OC)ccc3c2)CC1,18µM*,?,·,2%,-8%
CCCCCCCCCCOC(=O)Cn1c(COc2ccccc2)[n+](C)c2ccccc21,2.6µM*,5.8µM*,·,?,?
C=CCN(CC=C)S(=O)(=O)c1ccc(NC(=S)NC(=O)/C=C/c2ccccc2)cc1,?,?,5%,2.5µM*,-20%
Cc1cccc(NC(=S)NCCSc2ccc(Cl)cc2)c1,-27%,-3%,6%,3.2µM*,7.1µM*
CC(=O)Nc1cc(NC(C)=O)c(N=Nc2ccccc2)cc1C,?,-1%,·,-8%,-8%
Cc1ccc(SCC(=O)Nc2ccc(N3CCN(C)CC3)c(F)c2)cc1,21µM*,?,1%,-1%,3%
COc1ccccc1-c1nnc(NC(=O)c2ccc(S(=O)(=O)N(C)CC3CCCO3)cc2)o1 (stereo not given),?,?,7%,0.71µM*,1µM*
CC1Cc2nc(SCC(=O)N3CCc4ccccc43)n(C)c(=O)c2S1 (stereo not given),23µM*,?,6%,45%,7%
Oc1c(C(c2cccs2)N2CCN(c3ccccc3)CC2)ccc2cccnc12 (stereo not given),·,·,-5%,5µM*,7.9µM*
CCCOC(=O)c1c(NC(=O)CCC(=O)O)sc2c1CCCCC2,-8%,19%,2%,8%,5%
O=C(Nc1cccc(NC(=O)c2ccc(-c3cccc(Br)c3)o2)c1)c1ccco1,11µM*,16µM*,4%,?,-11%
CC(=O)N1CCCC(C)(C(=O)N(C)Cc2cccc3ccccc23)C1 (stereo not given),?,23µM*,·,·,·
CCOc1ccccc1C1C(C(=O)Nc2ccccc2)=C(C)Nc2nc(SCC(=O)c3ccc(C)cc3)nn21 (stereo not given),9.2µM*,7.3µM*,5%,·,·
COc1ccc(CC(=O)NCc2cccc(CNC(=O)Cc3ccc(OC)c(OC)c3)c2)cc1OC,-2%,-7%,5%,-6%,4%
COc1ccc2c(CNCCc3cccs3)c(C(=O)O)n(Cc3cccc(F)c3)c2c1,?,?,6%,·,·
Cc1ccccc1-c1nc(S(=O)(=O)c2ccccc2)c(NCCCN2CCOCC2)o1,?,?,4%,·,·
NC(=O)NC(=O)CSc1ccccc1,-3%,8%,2%,14%,-4%
CCc1nc2c(OCc3ccc(Cl)cc3)cccn2c1N(C=O)Cc1ccc(OC)cc1,?,21µM*,·,·,·
Cn1c(-c2ccc(C#N)cc2)c(C#Cc2ccccc2)c2ccccc21,-28%,10%,·,·,·
COc1cc(S(=O)(=O)N(Cc2cccnc2)Cc2cccc(OC)c2OC)ccc1-n1cnnn1,?,16µM*,2%,-19%,4%
CCOC(=O)c1nnsc1Nc1ccc(C)c(C)c1,?,-13%,5%,0.71µM*,-19%[10 µM]
O=S(=O)(c1ccccc1)N1CCC2(CCN(c3ccccc3)CC2)CC1,?,?,·,?,-6%
COc1cccc(CNCc2ccccc2Br)c1OC,?,?,·,-42%,3%
CCOC(=O)C1=C(CSCC(=O)OC)NC(=O)NC1c1cc(C)ccc1C (stereo not given),-14%,-12%,5%,-1%,?
COc1cc(CNC(=O)c2cccc(COc3ccc(Cl)cc3)c2)cc(OC)c1,16µM*,?,-2%,?,-2%
O=C(c1ccc2c(c1)CCN2S(=O)(=O)c1ccc(Cl)cc1)N1CCN(c2ccccc2)CC1,21µM*,12µM*,5%,·,·
COc1ccc(CC(=O)OCC(=O)NC(=O)Nc2ccccc2F)cc1,-22%,7%,0%,·,·

# Assay outcomes from PubChem.
